The structures appear in SMILES notation. This is part of a sample that, as a whole, favours compounds with a hit. Of some 83,000 tested, about 20% had one in any assay.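 Growth was measured after 48 h exposure to one concentration of compound in 96-well plates. Values under 10 count as active.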 A number with no mark means an inactive call. Active and inactive are the calls of the source.

The assay relates to HL-60(TB) leukemia. Put plainly: NCI-60 one-dose screen, 48 h (100 = growth as untreated, 0 = no growth, -100 = all killed). Particulars: 10 µM unless noted.
Take `CCNc1ncnc2n[nH]nc12`: the growth is 94.8%.

With `O=C(Nc1ccc(Oc2cccc(Cl)c2)c(Cl)c1)c1cccnc1`, the growth is 6.06% (active).

Take `N#Cc1cnn(-c2nc3c(Cl)cccc3s2)c1N`: the growth was 97.7%.

As to `Brc1ccc(Br)nn1`, the growth is -32.7% (active).

As to `CC(C)C(=O)Cc1cnccn1`, the growth was 134%.

As for `COc1cc2c(cc1OC)C(Sc1ccc(SC)cc1)c1c(nc(N)c(C#N)c1N)O2` (stereo unspecified), the growth is -52.9% (active).

For `CCCCC(CCc1ccccn1)C(=O)c1ccccc1` (stereo unspecified), the growth was 110%.

Regarding `CN1CCN(CCCOc2ccc3nc(Nc4cc(Cl)cc(Cl)c4)ccc3c2)CC1`, the growth was -39.2% (active).

For `Clc1ccc(-c2nc(-c3c[nH]c4ncccc34)cs2)cc1`, the growth was 87.4% [100 µM].

As to `NC(N)=N/N=C/c1ccc([N+](=O)[O-])o1`, the growth is 76.1%.

As to `COCCN1CCN(Cc2ccc(-c3n[nH]c4c3C(=O)c3c(NC(=O)NN5CCOCC5)cccc3-4)cc2)CC1`, the growth was -36.9% (active).

Regarding `O=C(O)c1cccc2c1C(=O)N(c1ccc3c(c1)Cc1ccccc1-3)C2=O`, the growth is 112%.

As for `Cn1c2c(cc(S(=O)(=O)c3ccccc3)c1=O)CCc1c-2cnn1-c1cccc(Cl)c1`, the growth was 107%.

Turning to `COc1cc(Nc2ncc3c(n2)-c2ccc(Cl)cc2C(c2c(F)cccc2OC)=NC3)ccc1C(=O)O`, the growth was 45.4%.

As to `C/C(=N\NC(=O)CSc1nc2ccccc2c(=O)n1CCc1ccc(S(N)(=O)=O)cc1)c1ccc(Br)cc1`, the growth is 66.3%.

Take `O=C(NCCNc1cc(-c2cn(-c3ccccc3)nc2-c2cccc(O)c2)ccn1)Nc1ccccc1`: the growth was 29.9%.

The values are drawn from PubChem BioAssay (NCI).
